The text below walks through data of PubChem BioAssay (EPA / NIEHS).

The structures appear in SMILES notation. Activity calls are given as the source filed them. The calls were made as follows: active = hit-call score of the fitted dose curve at least 0.9, where 1 is the maximum; inactive = score below 0.9.

A short description of the assay: ATG_RORE_CIS: Attagene CIS-FACTORIAL HepG2 Assay for human RAR-related Orphan Receptor Element (RORE) (AID 2282959). To be noted: HepG2 Attagene cis-factorial RORE reporter, mRNA; actives raise or lower the signal. As for the experimental part: ATG_CIS is a cell-based, multiplexed-readout assay that uses HepG2, a human liver cell line, with measurements taken at 24 hours after chemical dosing in a 24-well plate.ATG_RORE_CIS is one of 52 assay component(s) measured or calculated from the ATG_CIS assay. It is designed to make measurements of mRNA induction, a form of inducible reporter, as detected with fluorescence intensity signals by Reverse transcription polymerase chain reaction (RT-PCR) and Capillary electrophoresis technology.Data from the assay component ATG_RORE_CIS was analyzed into 1 assay endpoint. This assay endpoint, ATG_RORE_CIS, was analyzed with bidirectional fitting relative to DMSO as the negative control and baseline of activity. Using a type of inducible reporter, measures of mRNA for gain or loss-of-signal activity can be used to understand the reporter gene at the transcription factor-level as they relate to the gene RORA and RORB and RORC. Furthermore, this assay endpoint can be referred to as a primary readout, because this assay has produced multiple assay endpoints where this one serves a reporter gene function. To generalize the intended target to other relatable targets, this assay endpoint is annotated to the nuclear receptor intended target family, where the subfamily is orphan.
Human liver HepG2 cells are transiently transfected with multiple reporter transcription units (MRTUs) in 6-well plates using FuGene 6 reagent (Roche; 3 ml FuGene/1 mg DNA). The MRTU constructs are regulated by a cis-regulating element (promoter). […] A major difference between the CIS and TRANS system is that in CIS activities of endogenous TFs are measured, whereas the TRANS assay evaluates changes in activities of exogenous, chimeric NR-Gal4 proteins. […] At the end of 24 hour incubation, total RNA was isolated using TriZol reagent (Invitrogen). The isolated RNA is then reverse-transcribed using oligo(dT) primer and Mo-MLV reverse transcriptase (Invitrogen) with DNAse I (Ambion) treatment for 30 min. The one-tenth of the produced cDNA was amplified by PCR using Taq DNA polymerase (Invitrogen) and two reporter sequence-specific primers. The PCR products were fluorescently labeled by primer extension with 6-arboxyfluorescein (6-FAM) 5'-labeled reporter sequence-specific primer (2 min at 95 C, 20 s at 68 C and 10 min at 72 C) and these products were digested with 5U of HpaI (New England Biolabs) for 2h at 37 C. The fragments were purified using Qiaquick PCR columns (Qiagen), analyzed on an ABI 3130xL genetic analyzer (Applied Biosystems) with peak positions identified by using a set of X-rhodamine (ROX)-labeled MapMarker1000 molecular weight standards (BioVentures). The raw capillary electrophoresis data was processed using Attagraph software (Attagene).
`CC(C)CCCCCCCOC(=O)c1ccccc1C(=O)OCCCCCCCC(C)C`: the result was inactive.

For the molecule `CCNCC`, the call was inactive.

Take `O=P(O)(Oc1ccccc1)Oc1ccccc1`: the molecule was classed as inactive.

Take `O=C1Nc2ccc(Cl)cc2C(c2ccccc2)=NC1O` (stereo not given): the result was inactive.

For the molecule `CC(C)(C)C(O)C(Oc1ccc(-c2ccccc2)cc1)n1cncn1` (stereo not given), the outcome was inactive.

Consider `C=CCN(CC=C)C(=O)C(Cl)Cl`, for which the outcome was inactive.

Take `O=C1C=CC(=O)C=C1`: the outcome was inactive.

As for `CC(C)c1ccc(O)cc1`, the outcome was inactive.

Consider `N#CCCCCC#N`, for which the molecule was called inactive.

Take `ClCCCCCCCl`: the molecule was called inactive.

For `N#CCCCl`, the outcome was inactive.

As to `Nc1ccccc1C(=O)OCCc1ccccc1`, the AC50 (commonly the midpoint of the concentration-response curve, whichever way the signal moves) was 20.8 µM (active).

With `Oc1ccc(Cl)cc1`, the molecule was called inactive.

As for `c1ccc(P(c2ccccc2)c2ccccc2)cc1`, the call was inactive.

Consider `Cl/C=C\CCl`, for which the result was inactive.

For `C[C@]12CC[C@H](O)C[C@H]1CC[C@@H]1[C@@H]2C[C@@H](O)[C@]2(C)[C@@H](C3=CC(=O)OC3)CC[C@]12O`, the molecule was classed as inactive.

As for `CCCC=NO`, the call was inactive.

For `CC1OC(C)OC(C)O1` (stereo not given), the call was inactive.

With `Nc1ccc([N+](=O)[O-])cc1N`, the molecule was called inactive.

In the case of `[Cl-].[Cl-].[Cl-].[Yb+3]`, the result was inactive.

Regarding `CCCCCCCCCCCC#N`, the result was inactive.

In the case of `ClCC(Cl)Cl`, the molecule was classed as inactive.

For `SCc1ccco1`, the outcome was inactive.

For the molecule `C=CCc1ccc(OC(=O)Cc2ccccc2)c(OC)c1`, the molecule was called inactive.

For the molecule `CN(N=O)c1ccccc1`, the result was inactive.

Take `Nc1ccccc1C(=O)Oc1ccc2ccccc2c1`: the molecule was classed as inactive.

With `CCCCCc1cc(O)cc(O)c1`, the AC50 is 50.4 µM (active).

As for `C[C@]12CCC(=O)C(O)=C1CC[C@@H]1[C@@H]2CC[C@]2(C)C(=O)CC[C@@H]12`, the molecule was called inactive.

For the molecule `CC(O)CN(CC(C)O)CC(C)O` (stereo not given), the molecule was classed as inactive.

In the case of `CCCCOP(=O)(O)OCCCC`, the molecule was classed as inactive.

`BrCBr`: the call was inactive.

As for `c1ccc2c(c1)CCCC2`, the call was inactive.

With `Clc1ccc(-c2ccccc2)cc1`, the call was inactive.

For the molecule `O=[N+]([O-])c1ccc(Cl)cc1`, the molecule was called inactive.

Regarding `COC(C)(C)CCC[C@H](C)C/C=C/C(C)=C/C(=O)OC(C)C`, the molecule was classed as inactive.

Consider `C=CC(=O)OC`, for which the call was inactive.

In the case of `[N-]=[N+]=CC(=O)OC[C@H](N)C(=O)O`, the molecule was classed as inactive.

In the case of `CC(=O)c1cc2c(cc1C)C(C)(C)C(C)CC2(C)C` (stereo not given), the concentration at half-maximal activity (AC50) was 166 µM (active).

On to `O=CNC(N1CCN(C(NC=O)C(Cl)(Cl)Cl)CC1)C(Cl)(Cl)Cl` (stereo not given), for which the molecule was classed as inactive.

With `CCOC(=O)NC(=S)Nc1ccccc1NC(=S)NC(=O)OCC`, the call was inactive.
